Reference: PubChem BioAssay

target: Follistatin-related protein 3 (Homo sapiens) (UniProt O95633); test: compounds binding follistatin-related protein 3 – biochemical, small-molecule microarray, 635 nm fluorescence, primary screen (AID 1105); conditions: FSTL3 binding, higher = more signal;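 also: score merges emission near 667 nm and signal to noise per printed spot across three slides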
Sequence (O95633 whole entry, looked up): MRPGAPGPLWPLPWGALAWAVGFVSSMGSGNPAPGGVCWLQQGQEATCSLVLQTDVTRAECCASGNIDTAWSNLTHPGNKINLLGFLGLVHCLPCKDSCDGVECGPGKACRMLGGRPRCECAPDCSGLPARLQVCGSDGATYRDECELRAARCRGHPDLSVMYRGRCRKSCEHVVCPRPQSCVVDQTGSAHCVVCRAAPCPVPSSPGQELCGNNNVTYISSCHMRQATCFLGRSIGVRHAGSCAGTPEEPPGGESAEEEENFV

`CCOC(=O)[C@H](Cc1ccccc1)NC(=O)CCC1CC(OC(=O)NCc2ccc3c(c2)OCO3)CC2(CCCC(COC(=O)NCc3cccc(C(F)(F)F)c3)O2)O1` (stereo not given in full) was tested. Which composite z-score did it give?
Its composite z-score is 1.

For `CC(=O)OC[C@H]1O[C@@H](ON=C[C@@H](C)[C@H](OCc2ccccc2)C(C)C)[C@H](OC(C)=O)[C@@H](OC(C)=O)[C@@H]1OC(C)=O`, which composite z-score is on record?
Its composite z-score is -0.39.

How did the composite z-score turn out when `O=C1[C@H]2[C@H]3[C@H](O)[C@H](O)CC(=NOCc4ccccc4)[C@H]3CC[C@H]2C(=O)N1C[C@@H]1CCCO1` was run?
Its composite z-score is 0.728.

For `CO[C@@H]1COC(=O)[C@@H]2CCCN2C(=O)[C@@H](C)COC(=O)[C@H](COCc2ccccc2)NC(=O)CC=C[C@H]1C`, which composite z-score is on record?
Its composite z-score is 0.478.

Which composite z-score does the source give for `C=C(/C(=C/C[C@H](OC(C)=O)c1ccc(OCCO)cc1)c1cnc2ccccc2c1)C(C)C` here?
The composite z-score was 1.48.

For `COC(=O)CC=C[C@@H](C)[C@H](OC)c1ccccc1Br`, which composite z-score is on record?
Its composite z-score is 0.231.

`COc1ccccc1CN1C(=O)c2ccccc2[C@@H](C(=O)NCC(F)(F)F)[C@@H]1c1ccc(CO)cc1` was tested. Which composite z-score did it give?
The composite z-score was 0.941.

Which composite z-score does the source give for `O=C1[C@H]2[C@H]3[C@H](O)[C@H](O)CC(=NO[C@@H]4O[C@H](CO)[C@@H](O)[C@H](O)[C@H]4O)[C@H]3CC[C@H]2C(=O)N1C1CCCCC1` here?
The composite z-score was -0.182.

Which composite z-score does the source give for `CC(C)=CCCC(C)=CCON=C1C[C@@H](O)[C@@H](O)[C@@H]2[C@@H]3C(=O)N(C[C@@H]4CCCO4)C(=O)[C@@H]3CC[C@@H]12` here?
The composite z-score was 1.37.

For `C=CC[C@@H]1C=C[C@H](ON=C2c3cc(OC)ccc3O[C@H](c3cccc(OC)c3)[C@H]2O)[C@@H](CO)O1`, which composite z-score is on record?
Its composite z-score is 0.0069.

For `CCc1cc2c(nc1CC)CCN(CCC(C)=NOC[C@@H](O)COCc1ccco1)C2`, which composite z-score is on record?
The composite z-score was 1.5.

Which composite z-score does the source give for `CCN1C(=O)[C@H]2[C@H]3[C@H](O)[C@H](O)CC(=NOC(C)CN4CCCCc5nc(C)c(C)cc54)[C@@H]3CC[C@H]2C1=O` (stereo not given in full) here?
Its composite z-score is 0.756.

For `COCCOC(=O)N1C(=O)[C@@]2(c3cc(C#CC4(O)CCCCCC4)ccc31)[C@H](c1ccc(OCCO)cc1)N1[C@H](c3ccccc3)[C@H](c3ccccc3)OC(=O)[C@H]1[C@@H]2C(=O)NC[C@H](O)c1ccccc1`, which composite z-score is on record?
The composite z-score was 0.432.

Which composite z-score does the source give for `CC1CC/C=C\[C@H]2OC34C=CCN(C(C)C)C(=O)[C@H]3N(CCCO)C(=O)[C@@H]4C2C(=O)O1` (stereo not given in full) here?
The composite z-score was -1.21.

Which composite z-score does the source give for `CCCNC(=O)OC[C@H]1O[C@H](CCON=CC[C@@H]2C=C[C@H](OC(C)=O)[C@@H](COC(C)=O)O2)C=C[C@@H]1Oc1ccc(OC)cc1` here?
Its composite z-score is 0.759.

Which composite z-score does the source give for `Cc1ccc(S[C@]2(C(=O)O)CC(=O)N(Cc3ccccc3)[C@@H]2c2ccc(CO)cc2I)cc1` here?
The composite z-score was -0.417.

How did the composite z-score turn out when `CC(=O)C[C@H](O)[C@@H](NC(=O)OC(C)(C)C)C(C)C` was run?
The composite z-score was -0.441.

How did the composite z-score turn out when `COC(=O)C1=CCC(c2cccc(Cl)c2)O1` (stereo not given) was run?
Its composite z-score is -0.578.

Which composite z-score does the source give for `COCCCNC(=O)[C@@]1(CCS(=O)(=O)c2ccccc2)N=C(c2ccc(OCCCO)cc2)O[C@H]1c1ccccc1` here?
The composite z-score was -0.21.

Which composite z-score does the source give for `O=C(NN=C1C[C@@H](O)[C@@H](O)[C@@H]2[C@@H]3C(=O)N(c4cccc(Oc5ccccc5)c4)C(=O)[C@@H]3CC[C@@H]12)OCc1ccccc1` here?
Its composite z-score is -0.112.

`CCOC(=O)NN=C1C[C@@H](O)[C@@H](O)[C@@H]2[C@@H]3C(=O)N(C[C@@H]4CCCO4)C(=O)[C@@H]3CC[C@@H]12` was tested. Which composite z-score did it give?
Its composite z-score is 0.342.

`COC(=O)c1c(CC[C@@H](CO)NC(=O)N[C@H](Cc2ccccc2)Cn2cc(-c3ccccc3N)nn2)oc(C(C)=O)c1C(=O)OC` was tested. Which composite z-score did it give?
The composite z-score was 0.204.

With `CC(CCN1CCc2nc(-c3ccccc3)c(-c3ccccc3)cc2C1)=NOC(C)CN1CCCCc2nc(C)c(C)cc21` (stereo not given) as the molecule, how does the composite z-score read?
Its composite z-score is 0.609.

For `CCCNC(=O)[C@@H]1c2ccccc2C(=O)N(Cc2ccccc2Cl)[C@H]1c1ccc(CO)cc1`, which composite z-score is on record?
The composite z-score was 1.34.

With `COc1ccc(O[C@H]2C=C[C@@H](c3ccccc3)O[C@@H]2COC(=O)CCC(C)=NOCC[C@@H]2C=C[C@H](OC(C)=O)[C@@H](COC(C)=O)O2)cc1` as the molecule, how does the composite z-score read?
Its composite z-score is 0.415.

Which composite z-score does the source give for `CC(C)OC(=O)C=C1C[C@@H](c2ccc(C#N)cc2)O[C@@H](c2ccc(C#N)cc2)O1` here?
Its composite z-score is 1.4.

Which composite z-score does the source give for `CCCC=C(CCC)[C@@H](NC(=O)c1ccc(-c2ccccc2)cc1)c1ccc(C(=O)OC)cc1` here?
Its composite z-score is 0.0286.

Which composite z-score does the source give for `CCCC[C@@H](O)C1=C(C)C[C@H]2C(=O)N(Cc3ccccc3)C(=O)[C@H]2[C@H]1CO` here?
Its composite z-score is 0.449.

`COCCNC(=O)OCC1CCCC2(CC(OC(=O)NCCc3ccc(F)cc3)CC(CCC(=O)N[C@@H](C)C(=O)OC)O2)O1` (stereo not given in full) was tested. Which composite z-score did it give?
Its composite z-score is 1.22.

With `C[N+](C)(C)CCCCCCNC(=O)[C@@H]1C[C@@H]2C(=O)N3CCC[C@H]3C(=O)N2[C@@H]1c1cccc(OCCO)c1` as the molecule, how does the composite z-score read?
Its composite z-score is 0.476.
